Results published in PubChem BioAssay (EPA / NIEHS).
The source made the active and inactive calls. How the source made its calls: active means hit-call score of the fitted dose curve at least 0.9, where 1 is the maximum; inactive means score below 0.9.

How the values were obtained:
[1] = BSK_hDFCGF_SRB: Viability Assessment in the BioMAP Diversity Plus: hDFCGF Assay (AID 2283061); conditions: primary human foreskin fibroblasts;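 further: cells exposed to compound for 24 h before the read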
Method in brief: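 Readout is SRB absorbance at 560 nm, reflecting total protein in parallel cultures of human foreskin fibroblasts harvested 24 h after chemical dosing. Activity was fitted bidirectionally relative to DMSO.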

[2] = read-out: TIMP metallopeptidase inhibitor 1 (TIMP1), TIMP1 (gene 7076); assay: BSK_hDFCGF_TIMP1: BioMAP Diversity Plus: hDFCGF Assay for TIMP metallopeptidase inhibitor 1 (TIMP1) Biomarker Activity (AID 2283062); conditions: primary human foreskin fibroblasts; actives raise or lower the signal
Method in brief: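 Human skin fibroblasts (primary), hDFCGF system; compound exposure 24 h; TIMP-1 by ELISA; bidirectional fit vs DMSO negative control; overt cytotoxicity by SRB in parallel wells.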

[3] = read-out: Monokine induced gamma interferon (MIG), CXCL9 (gene 4283); assay: BSK_hDFCGF_MIG: BioMAP Diversity Plus: hDFCGF Assay for Monokine induced gamma interferon (MIG) Biomarker Activity (AID 2283063); conditions: primary human foreskin fibroblasts; actives raise or lower the signal
Method in brief: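 Chemicals were added to primary human foreskin fibroblast cultures, which were sampled 24 h later. MIG levels were then quantified by ELISA and responses fitted in both directions relative to DMSO.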

[4] = read-out: Matrix Metallopeptidase 1 (MMP1), MMP1 (gene 4312); assay: BSK_hDFCGF_MMP1: BioMAP Diversity Plus: hDFCGF Assay for Matrix Metallopeptidase 1 (MMP1) Biomarker Activity (AID 2283064); conditions: primary human foreskin fibroblasts; actives raise or lower the signal
Method in brief: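 Primary human foreskin fibroblasts exposed to chemicals for 24 h; MMP1 measured by ELISA. Cytotoxicity tracked by SRB staining in parallel cultures; bidirectional fit relative to DMSO.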

[5] = read-out: Vascular cell adhesion molecule 1 (VCAM1), VCAM1 (gene 7412); assay: BSK_hDFCGF_VCAM1: BioMAP Diversity Plus: hDFCGF Assay for Vascular cell adhesion molecule 1 (VCAM1) Biomarker Activity (AID 2283065); conditions: primary human foreskin fibroblasts; actives raise or lower the signal;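 on AC50: VCAM-1 protein level quantified by ELISA after 24 h chemical exposure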
Method in brief: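 Human foreskin fibroblast primary cells, chemical exposure 24 h; VCAM-1 by ELISA; bidirectional fit, DMSO = negative control/baseline.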

[6] = read-out: Plasminogen activator inhibitor-1 (PAI1), SERPINE1 (gene 5054); assay: BSK_hDFCGF_PAI1: BioMAP Diversity Plus: hDFCGF Assay for Plasminogen activator inhibitor-1 (PAI1) Biomarker Activity (AID 2283066); conditions: primary human foreskin fibroblasts; actives raise or lower the signal
Method in brief: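 PAI-1 levels, determined by ELISA, served as the endpoint in human foreskin fibroblast cultures exposed to compound for 24 h, with DMSO as baseline.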

[7] = read-out: Intercellular Adhesion Molecule 1 (ICAM1), ICAM1 (gene 3383); assay: BSK_KF3CT_ICAM1: BioMAP Diversity Plus: KF3CT Assay for Intercellular Adhesion Molecule 1 (ICAM1) Biomarker Activity (AID 2283067); conditions: primary human keratinocytes with fibroblasts; actives raise or lower the signal
Method in brief: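 ICAM-1 levels are measured by ELISA 24 h after dosing a primary human co-culture of keratinocytes and foreskin fibroblasts. Activity in either direction is fitted relative to DMSO vehicle.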

[8] = read-out: Interferon-gamma inducible Protein 10 (IP10), CXCL10 (gene 3627); assay: BSK_KF3CT_IP10: BioMAP Diversity Plus: KF3CT Assay for Interferon-gamma inducible Protein 10 (IP10) Biomarker Activity (AID 2283068); conditions: primary human keratinocytes with fibroblasts; actives raise or lower the signal
Method in brief: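 In a primary skin co-culture of keratinocytes and fibroblasts, IP-10 is quantified by ELISA at 24 h after dosing. SRB staining of parallel wells monitors overt toxicity. Curves are fitted both directions against DMSO.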

[9] = BSK_KF3CT_SRB: Viability Assessment in the BioMAP Diversity Plus: KF3CT Assay (AID 2283069); conditions: primary human keratinocytes with fibroblasts;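 further: total protein by sulforhodamine B staining as a cytotoxicity measure; read 24 h after compound addition; fitted for both signal gain and loss against DMSO baseline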
Method in brief: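 Human keratinocyte and foreskin fibroblast co-culture exposed to chemical for 24 h. Total protein measured in parallel cultures by 0.1% sulforhodamine B staining after 10% TCA fixation, read at 560 nm; bidirectional fit relative to DMSO.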

[10] = read-out: Interleukin-1 alpha (IL1a), IL1A (gene 3552); assay: BSK_KF3CT_IL1a: BioMAP Diversity Plus: KF3CT Assay for Interleukin-1 alpha (IL1a) Biomarker Activity (AID 2283070); conditions: primary human keratinocytes with fibroblasts; actives raise or lower the signal
Method in brief: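 Primary human keratinocyte plus foreskin fibroblast co-culture, dosed and measured at 24 h in 96-well plates. IL-1a level quantified by ELISA; bidirectional fit relative to DMSO.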

[11] = read-out: TIMP metallopeptidase inhibitor 2 (TIMP2), TIMP2 (gene 7077); assay: BSK_KF3CT_TIMP2: BioMAP Diversity Plus: KF3CT Assay for TIMP metallopeptidase inhibitor 2 (TIMP2) Biomarker Activity (AID 2283071); conditions: primary human keratinocytes with fibroblasts; actives raise or lower the signal
Method in brief: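 Keratinocyte–fibroblast co-culture, 24 h exposure; TIMP-2 ELISA, DMSO-normalised bidirectional fit. Parallel SRB (0.1%, TCA-fixed, 560 nm) total-protein staining gauges cytotoxicity.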

[12] = read-out: C-C motif chemokine 2 (Homo sapiens) (UniProt P13500); assay: BSK_KF3CT_MCP1: BioMAP Diversity Plus: KF3CT Assay for Monocyte Chemoattractant Protein 1 (MCP1/CCL2) Biomarker Activity (AID 2283073); conditions: primary human keratinocytes with fibroblasts; actives raise or lower the signal
Method in brief: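 ELISA readout of MCP-1 after 24 h chemical dosing of a human skin primary co-culture of keratinocytes and foreskin fibroblasts. Activity was fitted in both directions against DMSO.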

[13] = read-out: Matrix Metallopeptidase 9 (MMP9), MMP9 (gene 4318); assay: BSK_KF3CT_MMP9: BioMAP Diversity Plus: KF3CT Assay for Matrix Metallopeptidase 9 (MMP9) Biomarker Activity (AID 2283074); conditions: primary human keratinocytes with fibroblasts; actives raise or lower the signal;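 on AC50: MMP9 protein level quantified by ELISA in the co-culture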
Method in brief: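 Human keratinocyte and foreskin fibroblast co-culture exposed to chemicals for 24 h; MMP9 biomarker measured by ELISA, bidirectional fitting relative to DMSO; cytotoxicity tracked by SRB total protein staining in parallel cultures.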

[14] = read-out: urokinase plasminogen activator (uPA), PLAU (gene 5328); assay: BSK_KF3CT_uPA: BioMAP Diversity Plus: KF3CT Assay for urokinase plasminogen activator (uPA) Biomarker Activity (AID 2283075); conditions: primary human keratinocytes with fibroblasts; actives raise or lower the signal
Method in brief: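 Primary human keratinocyte/foreskin fibroblast co-culture exposed to chemical; uPA measured by ELISA at 24 h. Bidirectional fit versus DMSO, with parallel SRB total-protein staining for cytotoxicity.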

[15] = read-out: CD40, CD40 (gene 958); assay: BSK_LPS_CD40: BioMAP Diversity Plus: LPS Assay for CD40 Biomarker Activity (AID 2283076); conditions: primary human HUVEC with PBMC; actives raise or lower the signal
Method in brief: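 Cells were dosed, incubated 24 h, then assayed for CD40 by ELISA. Gain or loss of signal was analysed relative to DMSO controls. The culture paired human umbilical vein endothelium with peripheral blood mononuclear cells.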

[16] = read-out: E-selectin (Homo sapiens) (UniProt P16581); assay: BSK_LPS_Eselectin: BioMAP Diversity Plus: LPS Assay for Eselectin Biomarker Activity (AID 2283077); conditions: primary human HUVEC with PBMC; actives raise or lower the signal
Method in brief: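 Primary human vascular co-culture (endothelium plus PBMC) was dosed with chemical, then E-selectin quantified by ELISA at 24 h. Endpoint values derive from bidirectional curve fitting relative to DMSO.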

[17] = read-out: Interleukin-8 (IL8), CXCL8 (gene 3576); assay: BSK_LPS_IL8: BioMAP Diversity Plus: LPS Assay for Interleukin-8 (IL8) Biomarker Activity (AID 2283078); conditions: primary human HUVEC with PBMC; actives raise or lower the signal
Method in brief: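 Readout is IL-8 by ELISA, taken 24 h after compounds were added to LPS-stimulated endothelial/PBMC co-cultures. Both increases and decreases relative to DMSO control were scored through bidirectional fitting.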

[18] = BSK_LPS_SRB: Viability Assessment in the BioMAP Diversity Plus: LPS Assay (AID 2283079); conditions: primary human HUVEC with PBMC;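 further: total protein by sulforhodamine B absorbance as a cytotoxicity measure; measured one day after compound addition; fitted in both directions against DMSO so loss or gain of signal counts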
Method in brief: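 Readout is SRB absorbance at 560 nm (0.1% stain, TCA-fixed parallel cultures) as a total-protein cytotoxicity measure. Cells: primary human umbilical vein endothelium plus peripheral blood mononuclear cells, 24 h after chemical exposure; DMSO served as baseline.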

[19] = read-out: Interleukin-1 alpha (IL1a), IL1A (gene 3552); assay: BSK_LPS_IL1a: BioMAP Diversity Plus: LPS Assay for Interleukin-1 alpha (IL1a) Biomarker Activity (AID 2283080); conditions: primary human HUVEC with PBMC; actives raise or lower the signal
Method in brief: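 ELISA read-out of IL-1 alpha from a human primary vascular co-culture (endothelium plus PBMC) under LPS, sampled 24 hours post-dosing. Activity was fitted in both directions relative to DMSO controls.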

Measured: AC50

Sequence of E-selectin (Homo sapiens) (P16581 whole entry, looked up): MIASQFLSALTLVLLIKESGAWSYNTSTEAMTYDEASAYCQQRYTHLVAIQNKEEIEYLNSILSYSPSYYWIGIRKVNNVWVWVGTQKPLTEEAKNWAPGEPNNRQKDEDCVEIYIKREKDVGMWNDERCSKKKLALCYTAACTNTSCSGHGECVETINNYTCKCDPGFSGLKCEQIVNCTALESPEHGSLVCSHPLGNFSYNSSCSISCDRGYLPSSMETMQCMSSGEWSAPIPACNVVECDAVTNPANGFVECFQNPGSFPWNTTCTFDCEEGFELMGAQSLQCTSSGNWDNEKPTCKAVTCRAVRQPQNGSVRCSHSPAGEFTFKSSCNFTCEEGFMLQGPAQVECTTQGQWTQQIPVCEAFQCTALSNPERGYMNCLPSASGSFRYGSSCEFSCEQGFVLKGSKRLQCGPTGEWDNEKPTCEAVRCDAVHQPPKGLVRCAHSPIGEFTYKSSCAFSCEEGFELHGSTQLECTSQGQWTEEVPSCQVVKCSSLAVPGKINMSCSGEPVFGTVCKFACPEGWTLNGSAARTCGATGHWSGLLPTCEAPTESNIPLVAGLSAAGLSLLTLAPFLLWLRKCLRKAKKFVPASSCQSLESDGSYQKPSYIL

CCCCC(CC)COC(=O)CCCCC(=O)OCc1ccccc1 (centres undefined)
inactive: all assays above

CCCCCCCCOC(=O)CCCCCCCCC(=O)OCCCCCCCC
inactive: all assays above

CCCOC(=O)c1ccc(O)cc1
inactive: all assays above

CCCCCCC(=O)O
not listed: [9]
inactive: all other assays above

CC#C[C@]1(O)CC[C@H]2[C@@H]3CCC4=CC(=O)CCC4=C3[C@@H](c3ccc(N(C)C)cc3)C[C@@]21C
active: [1] 20 µM | [4] 26.1 µM | [6] 11.2 µM | [7] 20 µM | [12] 34.2 µM | [13] 24.1 µM | [15] 33.8 µM | [16] 30.5 µM | [17] 32.6 µM | [18] 27.9 µM | [19] 31.3 µM
inactive: [2] | [3] | [5] | [8] | [9] | [10] | [11] | [14]

Oc1cccc(O)c1
inactive: all assays above

CC(C)(C)CC(C)(C)c1ccc(O)c(-n2nc3ccccc3n2)c1
active: [1] 9.39 µM | [3] 7.74 µM | [5] 15.8 µM | [6] 11.3 µM | [13] 16.6 µM
inactive: all other assays above

CCCCCCCCCCCCCCCS(=O)(=O)Oc1ccccc1
inactive: all assays above

O=[N+]([O-])c1ccc(O)cc1
inactive: all assays above

CCC(=C(c1ccc(O)cc1)c1ccc(OCCN(C)C)cc1)c1ccccc1
active: [1] 10.7 µM | [2] 12.1 µM | [3] 13.7 µM | [4] 10.7 µM | [5] 10.7 µM | [6] 7.53 µM | [7] 12.3 µM | [8] 10.4 µM | [9] 8.81 µM | [10] 9.91 µM | [11] 10.5 µM | [12] 10.2 µM | [13] 8.87 µM | [14] 11.8 µM | [15] 7.71 µM | [16] 19.8 µM | [17] 13.3 µM | [18] 9.13 µM | [19] 8.66 µM
